Shown are actives, neighbours in structure and some others; about 2.4% of the full set was active somewhere.
PHOSPHO1 block – PubChem AID 1565. Phosphoethanolamine/phosphocholine phosphatase (Homo sapiens), Q8TCT1. recombinant PHOSPHO1, absorbance phosphatase assay. inhibition, % at 13.3 µM. 290,000 tested, 1.1% active; in the data active = inhibition above about 60%
Target sequence (Q8TCT1 whole entry, looked up): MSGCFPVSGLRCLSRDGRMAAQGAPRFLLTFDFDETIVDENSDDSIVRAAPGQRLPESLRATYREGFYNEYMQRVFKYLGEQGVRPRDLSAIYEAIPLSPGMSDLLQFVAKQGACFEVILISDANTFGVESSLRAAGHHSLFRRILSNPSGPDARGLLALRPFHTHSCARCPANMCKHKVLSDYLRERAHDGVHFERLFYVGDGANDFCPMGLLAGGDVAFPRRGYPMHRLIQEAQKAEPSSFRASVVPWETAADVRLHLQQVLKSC
eIF4H FP inh – human eIF4H binding inhibitors, primary screen, translation initiation inhibitor project, biochemical, uHTS, fluorescence polarization | eIF4H fluorescence polarization binding assay | AID 2012, 2009 | 290,000 tested, 0.94% active | inhibition, % at 35 µM;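 also: calls also rest on retests at 20 µM and on dose response follow-up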
Efa HMGR inh – inhibitors of E. faecalis class II HMGR, primary screen, biochemical, Enterococcus faecalis. 190,000 tested, 0.41% active. purified E. faecalis HMGR, NADPH absorbance 340 nm kinetic. inhibition, % at 10 µM;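 active = inhibition above a set limit, the median over all tested compounds plus 3 SD, cut at about 9.5% in these data; inconclusive = no clear call, values can overlap the other calls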;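 also: enzyme runs in reverse so mevalonate oxidation gives rising NADPH absorbance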
PABP1 MLLE inh – inhibitors of PABP1 MLLE–PAM2 peptide binding, primary screen, biochemical, fluorescence polarization, FITC-PAM2, GST-MLLE | Polyadenylate-binding protein 1 (Homo sapiens), P11940 | inhibition, % at 20 µM | 360,000 tested, 0.36% active; in the data active = inhibition above about 35%, passing the limit was not always enough
PABP FP inh – PABP poly(A) RNA binding inhibitors, primary screen, biochemical, fluorescence polarization, uHTS | calls only at 35 µM | Polyadenylate-binding protein 1 (Homo sapiens), P11940 | 290,000 tested, 1% active | AID 2014, 2009;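 also: calls also rest on retests at 20 µM and on dose response follow-up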
Numbers stand for hits; 0 = inactive; ? = inconclusive; - = not tested or not shown; + = active, no number. Unless noted, no rule for the calls is given here.

SMILES | PHOSPHO1 block | eIF4H FP inh | Efa HMGR inh | PABP1 MLLE inh | PABP FP inh
Cc1cc(C=O)c(C)n1-c1cc(C(=O)O)cc(C(=O)O)c1 | 0 | 0 | 0 | 0 | 0
CCC1C(=O)C(C)(C)C(=O)OC1c1ccc([N+](=O)[O-])cc1 (configuration not stated) | 0 | 109.5 | - | 0 | +
Cc1ccc(S(=O)(=O)N2CCOC2CNC(=O)C(=O)NCC(C)C)cc1 (configuration not stated) | 62 | 0 | - | 0 | 0
CCOC(=O)c1cc2c(=O)n3cccc(C)c3nc2n(C)c1=N | 0 | 96 | 0 | - | +
O=C(CSc1n[nH]c(-c2ccncc2)n1)NC1CCS(=O)(=O)C1 (configuration not stated) | 97.5 | 0 | 0 | 0 | 0
Cc1ccc(C)c(N2C(=N)S/C(=C\c3ccc(-c4ccccc4C(=O)O)o3)C2=O)c1 | 0 | 0 | 0 | 0 | 0
OCC1OC(n2cnc3c(NCCc4ccccc4)ncnc32)C(O)C1O (configuration not stated) | - | - | - | 0 | -
Cc1cc(CN(C)C(=O)c2cc(COc3ccc(F)cc3Cl)on2)n[nH]1 | 60 | 0 | 0 | 0 | 0
CCc1cccc(CC)c1N1C(=O)C2=C(SCCCS2)C1=O | - | - | - | 0 | -
C/C=C/Cn1c(SCc2ccc(C)cc2)nc2c1c(=O)[nH]c(=O)n2C | 0 | 0 | 0 | 0 | 0
COC(=O)C1=C(C)N(c2ccc(C)c(C)c2)/C(=C/c2ccco2)C1=O | 0 | 18 | 0 | 0 | 0
O=c1cc[nH]c2c(Cl)cccc12 | 0 | 0 | - | 0 | 0
N#CCCN1CCN(C(=S)c2ccc(-c3cccc(Cl)c3)o2)CC1 | 0 | 0 | 0 | 0 | 0
Cc1ccccc1CNC1CCCCC1 | 0 | 0 | 0 | 0 | 0
Nc1ccc(C(CC(=O)O)n2cccc2)cc1 (configuration not stated) | 0 | 67 | 0 | 0 | +
CSc1ccc(CN2CCC(C)(Oc3cnc(Cl)c4ccccc34)C2)cc1 (configuration not stated) | - | - | - | 0 | -
COC(=O)c1ccccc1NC(=O)c1cc2nc(C3CC3)cc(C(F)(F)F)n2n1 | 0 | 0 | 0 | 0 | 0
O=C(CSc1nc(-c2ccc(F)cc2)cs1)NC(=O)NCc1ccco1 | 79.4 | 0 | 0 | 0 | 0
Cc1ccc2cc(CCNC(=O)c3ccco3)c(=O)[nH]c2c1C | 0 | ? | 0 | 0 | +
CCN1C(=O)CC(Sc2ccccc2C(=O)O)C1=O (configuration not stated) | 0 | 0 | 0 | 0 | 0
Cc1nn(C)cc1S(=O)(=O)Nc1ccc(C(F)(F)F)cc1 | 0 | 0 | - | 0 | 0
CCN1C(=O)/C(=C2\SC(=S)N(c3c(C)n(C)n(-c4ccccc4)c3=O)C2=O)c2ccccc21 | 0 | 0 | 0 | 44 | 0
COCCNc1c2c(nc3ccccc13)CCC2 | 0 | 0 | - | 0 | 0
CCCN1CCN(CCNC(=O)Nc2cc(C)ccc2C)CC1 | 0 | 0 | - | 0 | 0
Cc1c(/C=N/Nc2ccc(F)cc2)c(O)n(C)c(=O)c1C#N | 0 | 0 | 0 | 0 | +
SMILES | PHOSPHO1 block | eIF4H FP inh | Efa HMGR inh | PABP1 MLLE inh | PABP FP inh
C=CCOc1c(Br)cc(CNn2c(C)n[nH]c2=S)cc1OC | 0 | 0 | - | 0 | 0
COc1ccc(NC(=O)Nc2nc3c(s2)CCCC3)cc1 | 0 | 79.9 | 0 | 0 | +
CC(C)(C)NC(=O)CN(C(=O)CCC(=O)Nc1nccs1)c1cccc(C(F)(F)F)c1 | 60 | 0 | - | 0 | 0
CCOCCCNC(=O)c1cc(-c2cccnc2)nc2ccc(S(=O)(=O)N3CCC(C)CC3)cc12 | 75 | 0 | - | 0 | 0
Cc1ccc(S(=O)(=O)NN=CC2(c3ccccc3)CC2)cc1 | - | - | - | 0 | -
O=C(NNC(=S)Nc1ccc(F)cc1)c1ccccc1OC(F)F | 88.2 | 0 | 0 | 0 | 0
O=c1ccc2cccc([N+](=O)[O-])c2[nH]1 | - | - | - | 0 | -
O=C(CSc1nc2cc(Cl)ccc2s1)c1ccco1 | 91 | 0 | 0 | 0 | 0
CCc1ccc(NC(=O)C(=O)NCCN2CCN(S(C)(=O)=O)CC2)cc1 | 0 | 0 | 11 | 0 | 0
CN(C)CCCNCCCCNC(=O)/C=N/O | 0 | 0 | 0 | 0 | +
COc1cc2c(cc1OC)CN(C(=O)CSc1ccccc1C)CC2 | - | - | - | 45.5 | -
O=C(/C=C/c1ccco1)NCc1ccc(F)cc1 | 0 | 0 | 0 | 0 | 0
O=C(CSc1nnc(-c2ccco2)o1)c1ccc[nH]1 | 0 | 83.1 | 0 | 0 | 0
N#Cc1c(N)sc(=S)c2c1CCCCC2 | 0 | ? | 0 | 0 | 0
COc1ccc(-c2nnc3sc(C4CCCCC4)nn23)cc1OC | 0 | 0 | 0 | 0 | 0
O=C1NC2=C(C(=O)CCC2)C(c2ccccc2[N+](=O)[O-])N1 (configuration not stated) | 0 | 107 | - | 41 | +
Cc1cc(O)ccc1Nc1nc2ccccc2nc1Nc1ccc(O)cc1C | 97 | 24 | 0 | 0 | +
S=P(c1ccc(N2CCOCC2)cc1N1CCOCC1)(N1CCOCC1)N1CCOCC1 | 85 | 0 | - | 0 | 0
CCn1c(C)c(CS(=O)(=O)c2ccccc2)[nH]c1=O | 0 | 0 | 0 | 38.3 | 0
COc1ccc(C(=S)N2CCC(C(N)=O)CC2)cc1Br | 0 | 0 | 0 | 42 | 0
Cc1ccc(C(=O)NC(=S)Nc2c(C)ccc3nsnc23)cc1 | 0 | 0 | 0 | 0 | 0
COCCN(C(=O)COC(=O)CCS(=O)(=O)c1ccccc1)c1c(N)n(Cc2ccccc2)c(=O)[nH]c1=O | - | - | - | 0 | -
Cc1cc(C=O)c(C)n1-c1cccc(C(=O)O)c1 | 0 | 80 | 0 | 0 | 0
O=C(/C=C/c1ccc(OCCCF)cc1)Nc1ccnc(-c2ccncc2)n1 | 0 | 0 | 0 | 0 | 0
CCC(=O)C1=C(N2CCCC2)CC(C)(C)CC1=O | 0 | 0 | 0 | 0 | 0
O=C1N/C(=C\c2ccsc2)C(=O)N1Cc1ccc(F)cc1 | 0 | 0 | 0 | 0 | 0
COc1ccc2ccccc2c1C1CC(=O)N2CN(Cc3ccco3)CSC2=C1C#N (configuration not stated) | 72 | 0 | 0 | 0 | 0
CCn1c(C)c(C(C)=O)c(N2CCN(c3ccc(OC)cc3)CC2)nc1=S | 0 | 0 | 0 | 0 | 0
O=C(CSc1nnc(SCC(=O)c2ccco2)s1)c1ccco1 | 0 | 0 | 0 | 0 | 0
COc1ccc(NC(=O)Oc2cc(C)ccc2C(C)C)cc1 | 0 | 0 | - | 0 | 0
